# From PubChem BioAssay (NCATS)
# Records with an inconclusive call do not appear. A number with no mark means an inactive call. Active and inactive are the calls of the source. Calls follow the shape of the dose curve; as a rule, active = well fitted cell-killing curve with a large enough effect; inconclusive = small, poorly fitted or top-dose-only effect; inactive = flat fitted curve, though single readings scatter.
# Experiment: qHTS of pediatric cancer cell lines to identify multiple opportunities for drug repurposing: Primary screen for BT-12 cells (AID 1347101); also: nearly all actives have a fitted effect of over 25% in size;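 as to activity change, negative = cytotoxic: plate controls were DMSO for no effect and bortezomib positive control for full effect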
# Settings: BT-12 viability, CellTiter-Glo luminescence, 48 h; series mostly up to 57.3 µM; activity change, negative = cytotoxic: at the top concentration
# How it was run: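 Cells (500-1,000/well) rested 5 h, then received compounds for 48 h; metabolically active cells were measured by CellTiter-Glo luminescence. Final concentrations spanned up to 46 µM (MIPE, 11-point) or 0.59 nM-46 µM (NPC, 8-point) in primary screens, 11-point in follow-ups.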
# Potency is read from the fitted curve at half-maximal effect.
SMILES,"activity change, negative = cytotoxic",Potency
Cc1onc(-c2c(Cl)cccc2Cl)c1C(=O)Cl,7.66%,
CCOC(=O)Oc1ccc(CCNC(=O)[C@H](CCSC)NC(C)=O)cc1OC(=O)OCC,-1.51%,
O=[N+]([O-])c1nccn1CO[C@@H](CO)[C@H](O)CO,-0.0189%,
NS(=O)(=O)c1ccc(N2CCCCS2(=O)=O)cc1,7.17%,
O=C(O)CCC(=O)OC[C@@H](NC(=O)C(Cl)Cl)[C@H](O)c1ccc([N+](=O)[O-])cc1,-3.01%,
CC(=O)c1ccc(O)c(C(N)=O)c1,18.7%,
O=C1c2ccccc2CCc2ccccc21,-0.653%,
CCOC(=O)c1ccc(NC(=O)CN2CCCCC2)cc1,5.28%,
Cc1c(F)cc2c(=O)c(C(=O)O)cn3c2c1CCC3C (stereo not drawn),-5.78%,
CC(C)(C)NCC(O)COc1ccccc1OCC1CCCO1 (stereo not drawn),0.802%,
Cc1ccc(O)cc1,9.94%,
CCCCC(CC)CNC(=O)CC(C)OC(=O)CCC(=O)O (stereo not drawn),-5.42%,
CCN(CC)CC(=O)OCC(=O)[C@@]1(O)CC[C@H]2[C@@H]3CCC4=CC(=O)CC[C@]4(C)[C@H]3[C@@H](O)C[C@@]21C,4.38%,
OCCCc1ccccc1,10.6%,
O=C(CCCCC(=O)Nc1c(I)cc(I)c(C(=O)O)c1I)Nc1c(I)cc(I)c(C(=O)O)c1I,3.29%,
Cc1cccc(OCC(O)CNC(C)(C)C)c1C (stereo not drawn),2.72%,
Cc1ccc(C(=O)C(=O)O)cc1C,1.31%,
CC(=O)Nc1c(I)c(NC(C)=O)c(I)c(C(=O)O)c1I,-0.258%,
CC(C)(Oc1ccc(Cl)cc1)C(=O)OCCCOC(=O)C(C)(C)Oc1ccc(Cl)cc1,6.81%,
O=C(CO)[C@@H](O)[C@H](O)[C@@H](O)CO,3.82%,

SMILES,"activity change, negative = cytotoxic",Potency
CCOC(=O)O[C@]1(C(=O)OCCl)CC[C@H]2[C@@H]3CCC4=CC(=O)C=C[C@]4(C)[C@H]3[C@@H](O)C[C@@]21C,7.69%,
C[C@H]1C[C@H](O)c2ccsc2S1(=O)=O,3.73%,
CCN(CC)CC(=O)Oc1ccc(NC(C)=O)cc1,9.8%,
COC(=O)c1cc(Cl)c(NC(C)=O)cc1OC,12.8%,
C[N+]1(C)CCC(OC(=O)C(O)(c2ccccc2)C2CCCC2)C1 (stereo not drawn),5.38%,
CCOC(=O)C(O)c1ccccc1 (stereo not drawn),3.76%,
CCN1CCCC1CN (stereo not drawn),2.26%,
Cc1cc2nc3ccc(=[N+](C)C)cc-3sc2cc1N,,15.5 µM (active)
CCOC(=O)OCC/C(SC(=O)OCC)=C(\C)N(C=O)Cc1cnc(C)nc1N,10.5%,
CCN(CC)CCN,3.66%,
CC(C)(C)c1nnc(NS(=O)(=O)c2ccccc2)s1,10.1%,
CC(C)C(=O)Nc1cccc(C(F)(F)F)c1,-0.114%,
CC(C)NCCCC1(C(N)=O)c2ccccc2-c2ccccc21,-2.06%,
Oc1ccccc1-c1nnco1,13.4%,
CN=C(N)NC(=O)Nc1c(C)cccc1C,0.881%,
Cc1cc(=O)oc2cc(O[C@@H]3SC[C@@H](O)[C@H](O)[C@H]3O)ccc12,14.7%,
CN1C(=O)c2ccccc2C1=O,7.75% [at 116 µM],
CCN1CCN(C(=O)N[C@@H](C(=O)N[C@@H]2C(=O)N3[C@@H]2SC(C)(C)[C@H]3C(=O)O)c2ccccc2)C(=O)C1=O,14.7%,
O=C(C1CCCCC1)N1CC(=O)N2CCCc3ccccc3C2C1 (stereo not drawn),0.213%,

# Experiment: qHTS of pediatric cancer cell lines to identify multiple opportunities for drug repurposing: Primary screen for Rh18 cells (AID 1347102); also: nearly all actives have a fitted effect of over 65% in size; as to activity change, negative = cytotoxic: % is scaled to controls: 0 for no effect and ±100 for the full control effect
# Settings: Rh18 rhabdomyosarcoma viability, CellTiter-Glo luminescence, 48 h; series mostly up to 46 µM; activity change, negative = cytotoxic: at the top concentration
# How it was run: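 Viability after 48 h compound treatment at 37C, 500-1,000 cells/well, read as ATP luminescence with CellTiter-Glo. Primary screens used 11-point (MIPE, 0.78 nM-46 µM) or 8-point (NPC, 0.59 nM-46 µM) final concentrations; follow-up screens used 11-point dilutions.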
SMILES,"activity change, negative = cytotoxic",Potency
Cc1onc(-c2c(Cl)cccc2Cl)c1C(=O)Cl,0.0369%,
CCOC(=O)Oc1ccc(CCNC(=O)[C@H](CCSC)NC(C)=O)cc1OC(=O)OCC,4.03%,
O=[N+]([O-])c1nccn1CO[C@@H](CO)[C@H](O)CO,7.44%,
NS(=O)(=O)c1ccc(N2CCCCS2(=O)=O)cc1,19.1%,
O=C(O)CCC(=O)OC[C@@H](NC(=O)C(Cl)Cl)[C@H](O)c1ccc([N+](=O)[O-])cc1,6.81%,
CC(=O)c1ccc(O)c(C(N)=O)c1,19.7%,
O=C1c2ccccc2CCc2ccccc21,17.5%,
CCOC(=O)c1ccc(NC(=O)CN2CCCCC2)cc1,4.76%,
Cc1c(F)cc2c(=O)c(C(=O)O)cn3c2c1CCC3C (stereo not drawn),6.72%,
CC(C)(C)NCC(O)COc1ccccc1OCC1CCCO1 (stereo not drawn),1.88%,
Cc1ccc(O)cc1,23.2%,
CCCCC(CC)CNC(=O)CC(C)OC(=O)CCC(=O)O (stereo not drawn),1.83%,
CCN(CC)CC(=O)OCC(=O)[C@@]1(O)CC[C@H]2[C@@H]3CCC4=CC(=O)CC[C@]4(C)[C@H]3[C@@H](O)C[C@@]21C,25.4%,
OCCCc1ccccc1,11.6%,
O=C(CCCCC(=O)Nc1c(I)cc(I)c(C(=O)O)c1I)Nc1c(I)cc(I)c(C(=O)O)c1I,18%,
Cc1cccc(OCC(O)CNC(C)(C)C)c1C (stereo not drawn),-7.13%,
Cc1ccc(C(=O)C(=O)O)cc1C,7.74%,
CC(=O)Nc1c(I)c(NC(C)=O)c(I)c(C(=O)O)c1I,7.74%,
CC(C)(Oc1ccc(Cl)cc1)C(=O)OCCCOC(=O)C(C)(C)Oc1ccc(Cl)cc1,9.32%,
O=C(CO)[C@@H](O)[C@H](O)[C@@H](O)CO,14.5%,

SMILES,"activity change, negative = cytotoxic",Potency
CCOC(=O)O[C@]1(C(=O)OCCl)CC[C@H]2[C@@H]3CCC4=CC(=O)C=C[C@]4(C)[C@H]3[C@@H](O)C[C@@]21C,12%,
C[C@H]1C[C@H](O)c2ccsc2S1(=O)=O,-3.56%,
CCN(CC)CC(=O)Oc1ccc(NC(C)=O)cc1,13.5%,
COC(=O)c1cc(Cl)c(NC(C)=O)cc1OC,20.2%,
C[N+]1(C)CCC(OC(=O)C(O)(c2ccccc2)C2CCCC2)C1 (stereo not drawn),6.38%,
CCOC(=O)C(O)c1ccccc1 (stereo not drawn),5.22%,
CCN1CCCC1CN (stereo not drawn),8.05%,
Cc1cc2nc3ccc(=[N+](C)C)cc-3sc2cc1N,,2.99 µM (active)
CCOC(=O)OCC/C(SC(=O)OCC)=C(\C)N(C=O)Cc1cnc(C)nc1N,8.27%,
CCN(CC)CCN,20.4%,
CC(C)(C)c1nnc(NS(=O)(=O)c2ccccc2)s1,17%,
CC(C)C(=O)Nc1cccc(C(F)(F)F)c1,8.94%,
CC(C)NCCCC1(C(N)=O)c2ccccc2-c2ccccc21,8.98%,
Oc1ccccc1-c1nnco1,22.1%,
CN=C(N)NC(=O)Nc1c(C)cccc1C,6.37%,
Cc1cc(=O)oc2cc(O[C@@H]3SC[C@@H](O)[C@H](O)[C@H]3O)ccc12,13.6%,
CN1C(=O)c2ccccc2C1=O,17.4% [at 92.7 µM],
CCN1CCN(C(=O)N[C@@H](C(=O)N[C@@H]2C(=O)N3[C@@H]2SC(C)(C)[C@H]3C(=O)O)c2ccccc2)C(=O)C1=O,12.2%,
O=C(C1CCCCC1)N1CC(=O)N2CCCc3ccccc3C2C1 (stereo not drawn),-7.91%,
